The results in this text go back to PubChem BioAssay (NCATS).

Records with an inconclusive call do not appear. A call without a number means that no potency is given here. Active and inactive are the calls of the source. The call rests on the fitted dose curve; in most records, active means well fitted inhibition curve with a large enough effect; inconclusive means small, poorly fitted or top-dose-only effect; inactive means flat fitted curve, though single readings scatter. Where a SMILES comes first, the peptide text is derived from it. Bridges are numbered along the chain shown (N, C = ends). [ ]: non-standard residue; d: D form. The star is where a group is joined. ξ: configuration not given here. X1 = CC[C@@H](C)[C@@H](N)C1=N[C@H](C(=O)*)CS1; d(aIle) = CC[C@H](C)[C@@H](N)C(=O)O; d(aThr) = C[C@@H](O)[C@@H](N)C(=O)O; ξThr(3R) = C[C@@H](O)C(N)C(=O)O; X3 = CC[C@@H](C)CCCCC(=O)*; dOrn = NCCC[C@@H](N)C(=O)O; dDab = NCC[C@@H](N)C(=O)O
Potency means the concentration at half of the fitted maximal effect.

The test deals with Voltage-gated inwardly rectifying potassium channel KCNH2 (Homo sapiens) (UniProt Q12809). Nature of the test: qHTS Assay for Small Molecule Inhibitors of the Human hERG Channel Activity (AID 588834).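 Further: lower thallium flux fluorescence means stronger hERG block; nearly all actives have a fitted effect of over 50% in size.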 Conditions: U2OS BacMam hERG, FluxOR thallium flux fluorescence; series mostly up to 46.1 µM. In short, it runs like this: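 U2OS cells transduced with hERG via BacMam (MOI ~100), plated 2000/well, loaded with FluxOR thallium dye, compound ~10 min, then stimulation buffer; fluorescence decrease read kinetically; AC50 from Hill fits.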
Voltage-gated inwardly rectifying potassium channel KCNH2 (Homo sapiens), sequence (Q12809 whole entry, looked up): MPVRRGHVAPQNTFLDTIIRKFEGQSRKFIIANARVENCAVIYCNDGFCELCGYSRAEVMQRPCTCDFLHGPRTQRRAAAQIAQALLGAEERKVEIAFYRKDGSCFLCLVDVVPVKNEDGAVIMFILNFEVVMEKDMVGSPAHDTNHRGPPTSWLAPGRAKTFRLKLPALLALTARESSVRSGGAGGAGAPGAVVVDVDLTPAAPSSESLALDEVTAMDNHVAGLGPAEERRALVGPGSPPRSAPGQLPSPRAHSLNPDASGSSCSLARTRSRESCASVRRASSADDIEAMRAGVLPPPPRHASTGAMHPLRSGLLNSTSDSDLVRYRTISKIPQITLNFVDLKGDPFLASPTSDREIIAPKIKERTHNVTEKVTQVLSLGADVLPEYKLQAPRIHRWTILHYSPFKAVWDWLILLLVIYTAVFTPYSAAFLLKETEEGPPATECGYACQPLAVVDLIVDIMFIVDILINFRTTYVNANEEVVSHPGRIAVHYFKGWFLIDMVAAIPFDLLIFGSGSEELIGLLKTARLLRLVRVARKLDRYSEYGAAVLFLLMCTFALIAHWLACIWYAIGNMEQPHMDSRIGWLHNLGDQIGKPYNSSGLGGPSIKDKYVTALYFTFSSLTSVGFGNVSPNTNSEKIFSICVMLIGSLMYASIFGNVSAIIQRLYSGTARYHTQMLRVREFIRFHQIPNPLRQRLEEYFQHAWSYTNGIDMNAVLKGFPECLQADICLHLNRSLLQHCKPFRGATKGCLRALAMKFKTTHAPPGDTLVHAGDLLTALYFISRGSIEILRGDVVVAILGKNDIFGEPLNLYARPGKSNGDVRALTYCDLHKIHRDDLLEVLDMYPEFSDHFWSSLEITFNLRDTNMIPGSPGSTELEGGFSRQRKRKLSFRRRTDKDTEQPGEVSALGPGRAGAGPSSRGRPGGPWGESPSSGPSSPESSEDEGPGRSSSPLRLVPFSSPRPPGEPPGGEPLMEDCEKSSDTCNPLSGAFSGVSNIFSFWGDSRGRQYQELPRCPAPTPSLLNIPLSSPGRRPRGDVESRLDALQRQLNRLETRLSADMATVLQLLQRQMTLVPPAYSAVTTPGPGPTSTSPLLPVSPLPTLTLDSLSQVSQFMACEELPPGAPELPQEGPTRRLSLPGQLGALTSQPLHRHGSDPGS
(In general: Quantitative high-throughput screening tests each substance at several concentrations.)
On to `CCC(=O)OC(OP(=O)(CCCCc1ccccc1)CC(=O)N1C[C@H](C2CCCCC2)C[C@H]1C(=O)O)C(C)C` (some centres undefined), for which the Potency entry was “inactive”.
With `CC(=O)N[C@@H]([C@@H](O)[C@H](O)[C@H](O)CO)[C@@H](O)CC(=O)C(=O)O` the entry was “inactive”.
Then `O=[N+]([O-])O[C@@H]1CO[C@H]2[C@@H]1OC[C@@H]2O`, with “inactive”; and `CC[C@H]1OC(=O)C[C@@H](O)[C@H](C)[C@@H](O[C@@H]2O[C@H](C)[C@@H](O[C@H]3C[C@@](C)(O)[C@@H](O)[C@H](C)O3)[C@H](N(C)C)[C@H]2O)[C@@H](CC=O)C[C@@H](C)C(=O)/C=C/C(C)=C/[C@@H]1CO[C@@H]1O[C@H](C)[C@@H](O)[C@@H](OC)[C@H]1OC`, with “inactive”.
Then `CC(C)(C)c1ccc(CN2CCN(C(c3ccccc3)c3ccc(Cl)cc3)CC2)cc1` (centres undefined), with 2.82 µM (active).
For the compound H-RKDVY-OH, the Potency result was “inactive”.
With `CCc1cn([C@H]2C[C@H](O)[C@@H](CO)O2)c(=O)[nH]c1=O` the entry was “inactive”; with `COc1ccc2cc([C@H](C)CO)ccc2c1`, “inactive”.
Then `O=C1/C(=C\c2cccs2)CCC/C1=C\c1cccs1`, with “inactive”; and `CC(=O)O[C@@H]1CC2CCC1(C)C2(C)C` (some centres undefined), with “inactive”; and `OC[C@H]1OC([S-])[C@H](O)[C@@H](O)[C@@H]1O.[Au+]` (some centres undefined), with “inactive”.
With `CC[C@@H](C)[C@@H](N)C1=N[C@H](C(=O)N[C@@H](CC(C)C)C(=O)N[C@@H](CCC(=O)O)C(=O)N[C@@H](C(=O)N[C@@H]2CCCCNC(=O)[C@@H](CC(N)=O)NC(=O)[C@@H](CC(=O)O)NC(=O)[C@@H](Cc3cnc[nH]3)NC(=O)[C@@H](Cc3ccccc3)NC(=O)[C@@H]([C@H](C)CC)NC(=O)[C@@H](CCCN)NC2=O)[C@@H](C)CC)CS1` (X1-LE[d(aIle)][dK][dOrn][dI][dF][dH][dD][dN]; lactam 4-C) the entry was “inactive”.
As for `COc1ccc2c(c1)N(C[C@H](C)CN(C)C)c1ccccc1S2`, the Potency was 8.91 µM (active).
Then `Cn1nnnc1SCC1=C(C(=O)O)N2C(=O)[C@@H](NC(=O)[C@H](O)c3ccccc3)[C@H]2SC1`, with “inactive”.
On to `NC(Cc1ccccc1)C(=O)O` (centres undefined), for which the Potency result was “inactive”.
Then `CCCCCCCCCCCCCCCC(=O)OC[C@H](COP(=O)([O-])OCC[N+](C)(C)C)OC(=O)CCCCCCCCCCCCCCC`, with “inactive”; and `CC[C@@H](C)CCCCC(=O)N[C@H](CCN)C(=O)N[C@@H](C(=O)N[C@H](CCN)C(=O)N[C@@H]1CCNC(=O)C([C@@H](C)O)NC(=O)[C@@H](CCN)NC(=O)[C@@H](CCN)NC(=O)[C@@H](CC(C)C)NC(=O)[C@@H](Cc2ccccc2)NC(=O)[C@@H](CCN)NC1=O)[C@@H](C)O` (stereo partly drawn) (X3-[dDab][d(aThr)][dDab][dDab][dDab][dF][dL][dDab][dDab][ξThr(3R)]; lactam 4-C), with “inactive”; and `C[C@@H]1O[C@@H](OC[C@H]2O[C@@H](Oc3c(-c4ccc(OCCO)c(OCCO)c4)oc4cc(OCCO)cc(O)c4c3=O)[C@H](O)[C@@H](O)[C@@H]2O)[C@H](O)[C@H](O)[C@H]1O`, with “inactive”.
Then `CC(=C\c1ccccc1)/C=C1/SC(=S)N(CC(=O)O)C1=O`, with “inactive”; and `CC(C)[C@@H]1CC[C@@H](C)C[C@H]1OC(=O)c1ccccc1O`, with “inactive”.
Then `CN[C@@H]1[C@@H](O[C@H]2O[C@H](CO)[C@@H](N)[C@H](O)[C@H]2O)O[C@H]2C[C@@H](N)[C@@H](O[C@H]3[C@H](O)[C@@H](O)[C@H](N)C[C@@H]3N)O[C@@H]2[C@@H]1O`, with “inactive”.
As for `CN1CCN(C(c2ccccc2)c2ccc(Cl)cc2)CC1` (centres undefined), the Potency is 5.62 µM (active).
With `CCN(CC)CCOCCOC(=O)C(CC)(CC)c1ccccc1` the figure was 14.1 µM (active); with `CO/N=C(\C(=O)N[C@@H]1C(=O)N2C(C(=O)O)=C(CSc3nnnn3C)CS[C@H]12)c1csc(N)n1`, “inactive”; with `CCCCCCCCCCCC(=O)OC[C@@H](O)C1OC[C@H](O)[C@H]1O` (some centres undefined), “inactive”.
Then `Cc1c(O)c(=O)ccn1C`, with “inactive”; and `CCCCCCCCCCCCCCCC(=O)OC[C@@H](O)[C@H]1OC[C@H](O)[C@H]1O`, with “inactive”.
With `CCCCC(O)c1ccccc1` (centres undefined) the entry was “inactive”.
With `O=C(O)CN(CC(=O)O)CC1=CC2C(=CC1=O)Oc1cc(O)c(CN(CC(=O)O)CC(=O)O)cc1C21OC(=O)c2ccccc21` (centres undefined), the Potency is 0.891 µM (active).
Then `CN[C@@H]1[C@@H](O)[C@@H](O[C@@H]2[C@@H](O)[C@H](OC3OC(CN)=CCC3N)[C@@H](N)C[C@H]2N)OC[C@]1(C)O` (some centres undefined), with “inactive”; and `C[C@@H]1C/C=C/C=C/C=C/C=C/[C@H](O[C@@H]2O[C@H](C)[C@@H](O)[C@H](N)[C@@H]2O)C[C@@H]2O[C@](O)(C[C@@H](O)C[C@H]3O[C@@H]3/C=C/C(=O)O1)C[C@H](O)[C@H]2C(=O)O`, with “inactive”; and `CCN(CC)CCOC[C@H]1O[C@@H](O)[C@H](OCCN(CC)CC)[C@@H](O)[C@@H]1O`, with “inactive”.
Consider `CC1(C)[C@H]2CC[C@]1(C)[C@H](O)C2`, for which the Potency entry was “inactive”.
Then `CC(O)[C@H]1CC[C@H]2[C@@H]3CC[C@@H]4C[C@@H](O)CC[C@]4(C)[C@H]3CC[C@]12C` (some centres undefined), with “inactive”; and `CC(C)CN(C[C@@H](OP(=O)(O)O)[C@H](Cc1ccccc1)NC(=O)O[C@H]1CCOC1)S(=O)(=O)c1ccc(N)cc1`, with “inactive”; and `CC1=CC(=C(c2ccc(N)cc2)c2ccc(N)cc2)C=CC1=N`, with “inactive”.
As to `CC(C)C[C@H](NC(=O)[C@@H](COC(C)(C)C)NC(=O)[C@H](Cc1ccc(O)cc1)NC(=O)[C@H](CO)NC(=O)[C@H](Cc1c[nH]c2ccccc12)NC(=O)[C@H](Cc1cnc[nH]1)NC(=O)[C@@H]1CCC(=O)N1)C(=O)N[C@@H](CCCN=C(N)N)C(=O)N1CCC[C@H]1C(=O)NNC(N)=O`, the Potency result is “inactive”.
Then `CC1=C[C@H](O)CC(C)(C)[C@H]1/C=C/C(C)=C/C=C/C(C)=C/C=C/C=C(C)/C=C/C=C(C)/C=C/C1=C(C)C[C@@H](O)CC1(C)C`, with “inactive”.
With `CC[C@H]1NC(=O)[C@@H](NC(=O)c2ncccc2O)[C@@H](C)OC(=O)[C@H](c2ccccc2)NC(=O)[C@@H]2CC(=O)CCN2C(=O)[C@H](Cc2ccccc2)N(C)C(=O)[C@@H]2CCCN2C1=O` the entry was “inactive”.
